Values joined by “and” are separate entries in the source; they are usually repeats but may differ in a detail not shown here. Equal entries are not always repeated. Records with an inconclusive call do not appear. More than one record can exist for a structure, and the calls need not agree. Active and inactive are the calls of the source. Rule for the calls, unless noted: active = hit-call score of the fitted dose curve at least 0.9, where 1 is the maximum; inactive = score below 0.9.
Assays:
[1] = read-out: Interleukin-8 (IL8), CXCL8 (gene 3576); test: BSK_3C_IL8: BioMAP Diversity Plus: 3C Assay for Interleukin-8 (IL8) Biomarker Activity (AID 2283020); details: primary human endothelial cells (HUVEC); actives raise or lower the signal
Summary of the method: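 Human vascular endothelial cells (umbilical vein) in the 3C system; IL-8 level detected by ELISA at 24 h post-dose, with DMSO as baseline.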

[2] = read-out: Monokine induced gamma interferon (MIG), CXCL9 (gene 4283); test: BSK_3C_MIG: BioMAP Diversity Plus: 3C Assay for Monokine induced gamma interferon (MIG) Biomarker Activity (AID 2283021); details: primary human endothelial cells (HUVEC); actives raise or lower the signal;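 for AC50: MIG protein level measured by immunoassay in the treated endothelial cultures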
Summary of the method: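 After 24 h of treatment, human umbilical vein endothelial cultures (3C system) had their MIG biomarker level determined by ELISA, with DMSO serving as negative control.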

[3] = target: human Vitamin D Receptor (VDR), VDR (gene 7421) (UniProt P11473); test: ATG_VDR_TRANS: Attagene TRANS-FACTORIAL HepG2 Assay for human Vitamin D Receptor (VDR) (AID 2283022; active = hit-call score of the fitted dose curve at least 0.9, where 1 is the maximum)
Summary of the method: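 Steps: transfect HepG2 with GAL4-UAS-driven reporter constructs; dose compounds 24 h; isolate RNA, reverse-transcribe, PCR-amplify with 6-FAM-labelled primer extension and HpaI digestion; quantify fragments by capillary electrophoresis relative to DMSO.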

[4] = BSK_3C_SRB: Viability Assessment in the BioMAP Diversity Plus: 3C Assay (AID 2283023); details: primary human endothelial cells (HUVEC);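 note: cells read 24 h after compound dosing; fitted both ways against DMSO so a hit may be signal rise or drop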
Summary of the method: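 Absorbance at 560 nm of sulforhodamine B-stained (0.1%) total protein served as a cytotoxicity readout in human umbilical vein endothelial cells, 24 h after chemical treatment. Signal was fitted bidirectionally relative to DMSO.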

[5] = read-out: Matrix Metallopeptidase 1 (MMP1), MMP1 (gene 4312); test: BSK_BE3C_MMP1: BioMAP Diversity Plus: BE3C Assay for Matrix Metallopeptidase 1 (MMP1) Biomarker Activity (AID 2283024); details: primary human bronchial epithelial cells; actives raise or lower the signal
Summary of the method: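 Dose cells, wait 24 h, run MMP1 ELISA; cells are human bronchial epithelial primaries. Both increases and decreases relative to DMSO counted.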

[6] = read-out: Pselectin, SELP (gene 6403); test: BSK_4H_Pselectin: BioMAP Diversity Plus: 4H Assay for Pselectin Biomarker Activity (AID 2283026); details: primary human endothelial cells (HUVEC); actives raise or lower the signal
Summary of the method: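 Human vascular endothelium from umbilical vein; P-selectin measured by ELISA at 24 h post-dose, with cytotoxicity checked by sulforhodamine B total-protein staining in parallel cultures (0.1% SRB after 10% TCA fixation, read at 560 nm).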

[7] = BSK_4H_SRB: Viability Assessment in the BioMAP Diversity Plus: 4H Assay (AID 2283027); details: primary human endothelial cells (HUVEC);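 note: cells exposed to compound for 24 h before staining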;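 for AC50: curves fitted both ways versus DMSO so AC50 may be loss or gain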
Summary of the method: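 Human umbilical vein endothelial cells were dosed with chemical and, after 24 h, fixed with 10% TCA, stained with 0.1% sulforhodamine B, and read at 560 nm to give total protein as a cytotoxicity measure. Bidirectional fitting relative to DMSO control.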

[8] = BSK_BE3C_SRB: Viability Assessment in the BioMAP Diversity Plus: BE3C Assay (AID 2283028); details: primary human bronchial epithelial cells;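 note: measured 24 h after chemical dosing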;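 for AC50: fitted both ways so AC50 may mark signal gain or loss versus DMSO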
Summary of the method: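 Cells (human bronchial epithelial, primary) are treated with chemicals, and after 24 h the parallel cultures are fixed in 10% TCA. These are then stained with 0.1% SRB and read at 560 nm. Gain or loss of signal is fitted relative to DMSO.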

[9] = read-out: Thrombomodulin, THBD (gene 7056); test: BSK_3C_Thrombomodulin: BioMAP Diversity Plus: 3C Assay for Thrombomodulin Biomarker Activity (AID 2283029); details: primary human endothelial cells (HUVEC); actives raise or lower the signal
Summary of the method: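 Thrombomodulin ELISA, human primary HUVEC, 24 h post-dose; data fitted in both directions relative to DMSO.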

Measured: AC50

Sequence of human Vitamin D Receptor (VDR), VDR (gene 7421) (P11473 whole entry, looked up, the tested form may be a part): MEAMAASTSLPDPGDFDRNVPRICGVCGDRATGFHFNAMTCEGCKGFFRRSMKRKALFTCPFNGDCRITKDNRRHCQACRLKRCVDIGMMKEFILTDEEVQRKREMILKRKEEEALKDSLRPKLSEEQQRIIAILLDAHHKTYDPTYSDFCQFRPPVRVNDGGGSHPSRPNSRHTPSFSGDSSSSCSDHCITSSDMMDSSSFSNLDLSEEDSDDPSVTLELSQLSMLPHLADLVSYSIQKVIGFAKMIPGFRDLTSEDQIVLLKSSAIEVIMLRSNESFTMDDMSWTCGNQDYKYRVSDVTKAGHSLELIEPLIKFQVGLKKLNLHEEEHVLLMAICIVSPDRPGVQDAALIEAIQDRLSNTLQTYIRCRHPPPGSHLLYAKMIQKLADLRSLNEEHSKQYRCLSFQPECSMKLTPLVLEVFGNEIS

O=C(CC(=O)C(F)(F)C(F)(F)F)C(F)(F)F
inactive: all assays above

FC(F)(F)C(F)(F)C(F)(F)CI
inactive: all assays above

O=C(O)C(F)(OC(F)(F)C(F)(OC(F)(F)C(F)(F)C(F)(F)F)C(F)(F)F)C(F)(F)F (stereo not given)
inactive: all assays above

NC(=O)C(F)(F)C(F)(F)C(F)(F)C(F)(F)F
active: [9] 38.8 µM
inactive: [1] | [2] | [3] | [4] | [5] | [6] | [7] | [8] | [9]

CCCCCCCCC(F)(F)C(F)(F)C(F)(F)C(F)(F)C(F)(F)C(F)(F)F
inactive: all assays above

FC(F)(F)C(F)(F)C(F)(F)C(F)(F)C(F)(F)C(F)(F)C(F)(F)Br
inactive: [1] | [2] | [3] | [4] | [5] | [6] | [7] | [8] | [9]
active: [9] 1.29 µM

CCCCCC=O
inactive: [3]

CCCCCCOC(=O)c1ccccc1
inactive: [3]

FC(F)(F)C(F)(F)C(F)(F)C(F)(F)C(F)(F)C(F)(F)CC1CO1 (stereo not given)
not listed: [3]
inactive: all other assays above

CC(Cc1ccc(O)c(O)c1)C(C)Cc1ccc(O)c(O)c1 (stereo not given)
inactive: [3]

FC1CC(F)(F)C(F)(F)C1(F)F (stereo not given)
not listed: [3]
inactive: all other assays above

C=CC(F)(F)C(F)(F)C(F)(F)C(F)(F)C(F)(F)C(F)(F)C(F)(F)C(F)(F)C=C
not listed: [3]
inactive: all other assays above

OCC(F)(F)C(F)(F)C(F)(F)F
not listed: [3]
inactive: all other assays above

O=C(OCCOCCOCCOC(=O)c1ccccc1)c1ccccc1
inactive: [3]

C1COCCN1
inactive: [3]

Nc1ccc(Oc2cccc(Oc3ccc(N)cc3)c2)cc1
inactive: [3]

COC(=O)C1CCC(C(=O)OC)CC1 (stereo not given)
inactive: [3]

OC[C@@H](O)[C@@H](O)[C@H](O)[C@@H](O)CO
inactive: [3]

O=S(=O)(O)c1ccc2ccccc2c1
inactive: [3]

CCCCCCS
inactive: [3]

O=C(C=Cc1ccccc1)OCC=Cc1ccccc1
inactive: [3]

C(=C(c1ccccc1)c1ccccc1)c1ccccc1
inactive: [3]

Nc1cc(Cl)c(N)c(Cl)c1
inactive: [3]

O=C(O)C(F)(F)C(F)(F)OC(F)(F)F
not listed: [3]
inactive: all other assays above

O=P(O)(O)OCCC(F)(F)C(F)(F)C(F)(F)C(F)(F)C(F)(F)C(F)(F)F
not listed: [3]
inactive: all other assays above

FC(F)(I)C(F)(F)C(F)(F)C(F)(F)I
active: [1] 46.1 µM and 53.1 µM and 53.3 µM | [2] 52.8 µM and 46.1 µM and 55.3 µM | [4] 55 µM and 51 µM and 51.9 µM | [5] 44 µM and 50.6 µM and 22.7 µM | [6] 47.9 µM and 30 µM and 44.7 µM | [7] 56.2 µM and 42.7 µM and 50.5 µM | [8] 50.1 µM and 43.1 µM and 44.2 µM
inactive: [9]

CC(C)=CCCC(C)CCOC(=O)C(C)C (stereo not given)
inactive: [3]

CC(C)(C)c1ccc(OC2CCCCC2O)cc1 (stereo not given)
inactive: [3]

CC/C=C\CCOC(C)=O
inactive: [3]

O=C(O)C(F)(OC(F)(F)C(F)(OC(F)(F)C(F)(OC(F)(F)C(F)(F)C(F)(F)F)C(F)(F)F)C(F)(F)F)C(F)(F)F (stereo not given)
not listed: [3]
inactive: all other assays above

c1ccc(B(c2ccccc2)c2ccccc2)cc1
inactive: [3]

CNC(=S)NC
inactive: [3]

C=CC(F)(F)C(F)(F)C(F)(F)C(F)(F)C(F)(F)C(F)(F)C(F)(F)C(F)(F)F
not listed: [3]
inactive: all other assays above

FC(F)(F)C(F)(F)C(F)(F)C(F)(F)C(F)(F)C(F)(F)C(F)(F)I
not listed: [3]
inactive: all other assays above

O=S(=O)(O)C(F)(F)C(F)(F)C(F)(F)C(F)(F)C(F)(F)C(F)(F)C(F)(F)F
active: [5] 8.64 µM and 15.6 µM
not listed: [3]
inactive: all other assays above

O=C(O)C(F)(F)C(F)(F)C(F)(F)C(F)(F)C(F)(F)C(F)(F)C(F)(F)C(F)(F)C(F)(F)C(F)(F)C(F)(F)C(F)(F)C(F)(F)F
not listed: [3]
inactive: all other assays above

Reference: PubChem BioAssay (EPA / NIEHS)
